Our source for the growth inhibition, inhibition and outcome values is PubChem BioAssay.

Assay [1] is described as follows: antimalarial activity against Dd2 strain (AID 2302;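 active = growth inhibition above 50% at the single 2 µM test dose, taken to imply half-maximal potency below 2 µM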;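 note: 0% = DMSO untreated growth and 100% = chloroquine plus artemisinin killed control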). Particulars: P. falciparum Dd2 in RBCs, LDH growth readout, 72 h; at 2 µM; active compounds read high.
The nature of assay [2]: human hepatoma cell viability loss – ATP luminescence, cytotoxicity control for P. falciparum antimalarial project, primary screen (AID 2303;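 active = inhibition above 50%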;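 note: 0% = DMSO wells and 100% = digitonin-killed cells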). To be noted: HepG2 viability, 24-48 h, at 10 µM, active compounds read high.
Assay [3] concerns the target L-lactate dehydrogenase (Plasmodium falciparum (isolate CDC / Honduras)) (UniProt Q27743). Nature of the assay: PfLDH activity inhibition – cell lysate, 3D7 strain, counter-screen for P. falciparum growth inhibition project (AID 2304).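 Note: 0% = vehicle and 100% = reference inhibitor.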 Particulars: P. falciparum 3D7 crude extract, LDH APAD/NBT absorbance; at 2 µM; active compounds read high. (The purpose of a counterscreen is to sort out artefacts and off-target activity.)

Assay [4] is described as follows: inhibition of 3D7 malaria parasite growth – strain 3D7 (AID 2306).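 Note: 0% = DMSO wells and 100% = chloroquine plus artemisinin control wells.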 Particulars: P. falciparum 3D7 erythrocytic growth, LDH absorbance, 72 h; at 2 µM; active compounds read high.
Assay [5] addresses Calcium-dependent protein kinase 1 (Plasmodium falciparum (isolate 3D7)) (UniProt P62344). Nature of the assay: PfCDPK1 kinase inhibitors, biochemical, TCAMS library (AID 1159585; cut-off not given, nearly all actives have IC50 up to about 0.98 µM;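 note: inhibitors leave more ATP so luminescence rises with inhibition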). Particulars: recombinant PfCDPK1, Kinase-Glo ATP depletion luminescence. On the technique in general: Kinase-Glo reads ATP consumption through a luciferase reaction.
Assay [6] addresses Plasmodium falciparum protein kinase 6 (PK6, PF3D7_1337100) (UniProt Q8IDW1). The experiment in a line: PfPK6 kinase inhibitors, biochemical, TCAMS library (AID 1159586). Particulars: recombinant PfPK6, Kinase-Glo ATP depletion luminescence.
The target in assay [7] is Protein kinase 7 (PK7), Plasmodium falciparum 3D7 (PF3D7_0213400) (UniProt Q7YTF7). The experiment in a line: inhibition of Plasmodium PK7 catalytic activity – biochemical, TCAMS antimalarial set, Kinase-Glo luminescence (AID 1159587). Particulars: recombinant PfPK7, Kinase-Glo ATP depletion luminescence.
Assay [8] deals with Calcium-dependent protein kinase 4 (Plasmodium falciparum (isolate 3D7)) (UniProt Q8IBS5). Nature of the assay: PfCDPK4 kinase inhibitors, biochemical, TCAMS library (AID 1159588; cut-off not given, nearly all actives have IC50 up to about 0.91 µM). To be noted: recombinant PfCDPK4, Kinase-Glo ATP depletion luminescence.

Values without a mark were called inactive. For some of these results: Measured potencies and affinities stand elsewhere. The source made the active and inactive calls. Unless noted, the rule behind the calls is not given here.

Sequence of Protein kinase 7 (PK7), Plasmodium falciparum 3D7 (PF3D7_0213400) (Q7YTF7 1-343): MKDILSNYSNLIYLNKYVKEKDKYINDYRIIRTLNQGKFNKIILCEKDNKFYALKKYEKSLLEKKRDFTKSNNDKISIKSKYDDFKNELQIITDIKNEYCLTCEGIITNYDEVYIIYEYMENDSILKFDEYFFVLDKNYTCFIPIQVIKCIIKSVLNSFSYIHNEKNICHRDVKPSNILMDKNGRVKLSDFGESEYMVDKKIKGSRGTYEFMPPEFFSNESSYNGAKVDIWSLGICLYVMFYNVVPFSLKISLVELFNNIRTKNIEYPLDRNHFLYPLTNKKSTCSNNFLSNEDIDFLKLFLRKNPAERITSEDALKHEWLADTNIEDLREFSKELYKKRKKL
Sequence of Plasmodium falciparum protein kinase 6 (PK6, PF3D7_1337100) (Q8IDW1 1-305): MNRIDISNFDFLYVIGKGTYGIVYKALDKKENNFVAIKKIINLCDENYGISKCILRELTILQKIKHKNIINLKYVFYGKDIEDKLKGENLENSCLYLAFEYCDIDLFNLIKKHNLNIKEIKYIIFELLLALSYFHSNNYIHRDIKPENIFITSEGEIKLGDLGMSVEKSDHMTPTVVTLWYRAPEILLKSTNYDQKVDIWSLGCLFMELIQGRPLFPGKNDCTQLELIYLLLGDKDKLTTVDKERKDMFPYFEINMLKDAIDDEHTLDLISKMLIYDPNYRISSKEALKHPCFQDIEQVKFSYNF
Sequence of L-lactate dehydrogenase (Plasmodium falciparum (isolate CDC / Honduras)) (Q27743 whole entry, looked up): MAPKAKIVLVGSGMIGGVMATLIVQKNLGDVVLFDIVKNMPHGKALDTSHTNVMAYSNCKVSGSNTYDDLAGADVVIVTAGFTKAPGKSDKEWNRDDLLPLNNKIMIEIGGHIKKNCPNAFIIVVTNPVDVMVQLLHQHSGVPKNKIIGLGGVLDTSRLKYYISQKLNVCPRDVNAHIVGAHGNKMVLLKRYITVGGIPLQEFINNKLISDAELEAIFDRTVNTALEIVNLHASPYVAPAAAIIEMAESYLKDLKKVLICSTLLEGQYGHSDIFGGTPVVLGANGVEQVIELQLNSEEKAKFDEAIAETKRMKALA
Sequence of Calcium-dependent protein kinase 1 (Plasmodium falciparum (isolate 3D7)) (P62344 whole entry, looked up): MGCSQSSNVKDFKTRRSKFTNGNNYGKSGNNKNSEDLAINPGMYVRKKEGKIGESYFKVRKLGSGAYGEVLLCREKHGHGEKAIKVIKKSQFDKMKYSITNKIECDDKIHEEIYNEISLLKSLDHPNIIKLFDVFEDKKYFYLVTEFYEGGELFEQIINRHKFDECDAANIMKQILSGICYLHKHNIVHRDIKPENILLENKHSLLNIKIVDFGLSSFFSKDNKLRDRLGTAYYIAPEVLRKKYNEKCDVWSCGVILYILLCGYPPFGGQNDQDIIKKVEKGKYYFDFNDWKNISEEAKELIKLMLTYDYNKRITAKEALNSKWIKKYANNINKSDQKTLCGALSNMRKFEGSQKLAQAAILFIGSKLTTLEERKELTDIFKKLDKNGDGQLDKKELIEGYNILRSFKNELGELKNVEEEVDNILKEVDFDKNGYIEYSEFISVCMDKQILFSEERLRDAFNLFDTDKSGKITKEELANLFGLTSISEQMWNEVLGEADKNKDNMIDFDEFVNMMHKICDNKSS
Sequence of Calcium-dependent protein kinase 4 (Plasmodium falciparum (isolate 3D7)) (Q8IBS5 whole entry, looked up): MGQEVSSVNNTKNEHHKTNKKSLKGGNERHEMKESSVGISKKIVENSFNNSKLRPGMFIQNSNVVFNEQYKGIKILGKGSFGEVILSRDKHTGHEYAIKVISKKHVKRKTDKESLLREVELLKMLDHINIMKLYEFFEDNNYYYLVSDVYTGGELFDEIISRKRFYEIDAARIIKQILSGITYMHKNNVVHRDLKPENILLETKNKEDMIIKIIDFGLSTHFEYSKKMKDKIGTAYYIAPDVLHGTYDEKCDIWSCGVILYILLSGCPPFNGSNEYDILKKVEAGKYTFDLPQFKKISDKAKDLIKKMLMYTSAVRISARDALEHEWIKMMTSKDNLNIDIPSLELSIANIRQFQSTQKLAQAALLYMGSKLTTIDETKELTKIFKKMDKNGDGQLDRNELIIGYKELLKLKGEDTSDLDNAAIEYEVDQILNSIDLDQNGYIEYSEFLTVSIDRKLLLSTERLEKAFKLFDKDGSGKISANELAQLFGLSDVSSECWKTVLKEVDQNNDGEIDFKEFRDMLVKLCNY

Broadly, the inhibition is the drop in the measured response relative to a control, in per cent. For `O=C(/C=C/c1ccc(Cl)c(Cl)c1)NC1CCC(CN2CCC(c3nc4ccccc4s3)CC2)CC1` (stereo not given), the growth inhibition in assay [1] is 32%; in assay [4], 87% (active). Also, the figures for the inhibition in assay [2] and in assay [3] were 50% (active) and -4%, respectively. Further, the outcome in assay [5], in assay [6], in assay [7] and in assay [8] was inactive.

Take `O=C(Nc1cccc(-c2cccc(-c3nc4ccccc4[nH]3)c2)c1)c1ccncc1`: the growth inhibition in assay [1] is 38%; in assay [4], 99% (active). In addition, the inhibition in assay [2] is 27%; in assay [3], -4%. Further, the result in assay [5], in assay [6], in assay [7] and in assay [8] was inactive.

Turning to `Cc1ccc2c(c1C)NC(=O)C21NN=C(c2ccccc2)S1` (stereo not given), the growth inhibition in assay [1] was 65% (active); in assay [4], 97% (active). For the same molecule, the inhibition in assay [2] was 31%; in assay [3] it was 0%. For the same molecule, the result in assay [5], in assay [6], in assay [7] and in assay [8] was inactive.

For `O=C(Nc1cccc(-c2cccc(-c3nc4ccc(C(F)(F)F)cc4[nH]3)c2)c1)c1ccncc1`, the results for the growth inhibition in assay [1] and in assay [4] were 61% (active) and 101% (active), respectively. In addition, the figures for the inhibition in assay [2] and in assay [3] were 52% (active) and 4%, respectively. The outcome in assay [5], in assay [6], in assay [7] and in assay [8] was inactive.

In the case of `O=C(NC1CCN(CCC[C@]2(c3ccc(Cl)c(Cl)c3)CCCN(C(=O)c3ccccc3)C2)CC1)c1ccc(F)cc1`, the figures for the growth inhibition in assay [1] and in assay [4] were 68% (active) and 90% (active), respectively. Further, the results for the inhibition in assay [2] and in assay [3] were 52% (active) and -1%, respectively. In addition, the outcome in assay [5], in assay [6], in assay [7] and in assay [8] was inactive.

Turning to `O=S(=O)(NC1CCN(c2ccnc3cc(Cl)ccc23)C1)c1ccc(C(F)(F)F)cc1` (stereo not given), the figures for the growth inhibition in assay [1] and in assay [4] were 98% (active) and 100% (active), respectively. Also, the inhibition in assay [2] is 20%; in assay [3], 2%. Also, the result in assay [5], in assay [6], in assay [7] and in assay [8] was inactive.

`CC(C)Cc1ccc(N2CCN(CCCCNC(=O)c3ccc(NC(=O)c4cc(C(F)(F)F)cc(C(F)(F)F)c4)cc3)CC2)cc1`: the growth inhibition in assay [1] and in assay [4] was 100% (active) throughout. In addition, the inhibition is 15% in assay [2] and -3% in assay [3]. Further, the result in assay [5], in assay [6], in assay [7] and in assay [8] was inactive.

Regarding `CCN(CC)CCCC(C)Nc1c2cc(OC)ccc2nc2cc(Cl)c([N+](=O)[O-])cc12` (stereo not given), the growth inhibition was 89% (active) in assay [1] and 100% (active) in assay [4]. In addition, the inhibition in assay [2] is 12%; in assay [3], 2%. Besides, the outcome in assay [5], in assay [6], in assay [7] and in assay [8] was inactive.

Take `COc1ccc(-c2csc(NC(=O)CCC(=O)O)n2)cc1OC`: the growth inhibition in assay [1] is -2%; in assay [4] it was 94% (active). Besides, the results for the inhibition in assay [2] and in assay [3] were 63% (active) and 5%, respectively. Moreover, the result in assay [5], in assay [6], in assay [7] and in assay [8] was inactive.

Consider `CCN(CC)CCN(Cc1ccc(-c2ccc(C(F)(F)F)cc2)cc1)C(=O)c1ccc(-c2ccc(NC(=O)OC)cc2C)cc1`, for which the growth inhibition is 42% in assay [1] and 93% (active) in assay [4]. For the same molecule, the inhibition in assay [2] is 66% (active); in assay [3], -6%. Moreover, the outcome in assay [5], in assay [6], in assay [7] and in assay [8] was inactive.

With `COCCCNC(=O)C1CCN(C(c2ccc(Cl)cc2)c2ccc(Cl)cc2)CC1`, the growth inhibition in assay [1] was 63% (active); in assay [4], 91% (active). Also, the inhibition is 5% in assay [2] and 0% in assay [3]. In addition, the outcome in assay [5], in assay [6], in assay [7] and in assay [8] was inactive.

As for `CN1CCC(N2CCN(Cc3ccc(-c4ccc(-c5nc6ccccc6[nH]5)s4)cc3)CC2)CC1`, the growth inhibition is 100% (active) in assay [1] and 101% (active) in assay [4]. Besides, the inhibition in assay [2] is 62% (active); in assay [3], -3%. The result in assay [5], in assay [6], in assay [7] and in assay [8] was inactive.

In the case of `CCCOc1ccc(OCCCON2C(N)=NC(N)=NC2(C)C)cc1`, the growth inhibition in assay [1] is 94% (active); in assay [4], 96% (active). The inhibition was 59% (active) in assay [2] and 5% in assay [3]. In addition, the result in assay [5], in assay [6], in assay [7] and in assay [8] was inactive.

In the case of `Cc1cccc(CNc2nc(C)cc(N[C@@H](Cc3ccccc3)C(=O)NCCOc3ccccc3)n2)c1`, the growth inhibition in assay [1] is 54% (active); in assay [4], 93% (active). Besides, the inhibition in assay [2] was 28%; in assay [3] it was 1%. Besides, the result in assay [5], in assay [6], in assay [7] and in assay [8] was inactive.

In the case of `CCCCn1c(Sc2ccc(C#N)c([N+](=O)[O-])c2)nnc1-c1cc(OC)cc(OC)c1`, the growth inhibition is 70% (active) in assay [1] and 94% (active) in assay [4]. Also, the inhibition is 7% in assay [2] and 2% in assay [3]. The outcome in assay [5], in assay [6], in assay [7] and in assay [8] was inactive.

`O=C(NCc1ccc(Cl)c(Cl)c1)c1ccc(C2CCN(Cc3ccc4nc[nH]c4c3)CC2)cc1`: the results for the growth inhibition in assay [1] and in assay [4] were 31% and 100% (active), respectively. Also, the values for the inhibition in assay [2] and in assay [3] were 1% and -1%, respectively. The outcome in assay [5], in assay [6], in assay [7] and in assay [8] was inactive.

As to `COc1cc2c(cc1NS(=O)(=O)c1ccc(OCc3ccc(Br)cc3)cc1)CCN(C1CCC1)CC2`, the growth inhibition in assay [1] was 30%; in assay [4] it was 94% (active). Also, the inhibition in assay [2] was 36%; in assay [3], 2%. Also, the outcome in assay [5], in assay [6], in assay [7] and in assay [8] was inactive.

For `CC(C)COc1ccc(Cl)cc1Cc1nc(-c2nc3c(CN4CCN(C)CC4)cccc3[nH]2)cs1`, the growth inhibition in assay [1] was 30%; in assay [4] it was 99% (active). For the same molecule, the inhibition in assay [2] is 15%; in assay [3], -2%. The outcome in assay [5], in assay [6], in assay [7] and in assay [8] was inactive.

On to `CCc1cn(C)c2c(N3CCCC3=O)cc(C(=O)N[C@@H](Cc3ccccc3)[C@H](O)CNC3CCCCC3)cc12`, for which the results for the growth inhibition in assay [1] and in assay [4] were 98% (active) and 97% (active), respectively. Further, the inhibition is 8% in assay [2] and -1% in assay [3]. The outcome in assay [5], in assay [6], in assay [7] and in assay [8] was inactive.

As to `CCC(=O)c1cc(C(=O)NCCc2cccc(OC)c2)ccc1OC`, the results for the growth inhibition in assay [1] and in assay [4] were 12% and 83% (active), respectively. For the same molecule, the inhibition was -7% in assay [2] and -2% in assay [3]. The outcome in assay [5], in assay [6], in assay [7] and in assay [8] was inactive.
